# High-throughput results as filed in PubChem.
# Mac1 fbg inh = blocks human CD11b/CD18 adhesion to fibrinogen; P05107+P11215; K562 CD11b/CD18 adhesion to fibrinogen, ATPlite luminescence; Mn2+ added to activate the integrin; inhibition, % at 10 µM; 93,000 tested, 0.54% active; AID 1497;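 active = primary inhibition of 50% or more at 10 µM, then 40% or more on retest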
# WNV NS2B-NS3 inh = inhibitors of West Nile virus NS2B-NS3 protease | AID 577 | z-score (concentration not given with the values) | WNV NS2B-NS3 protease, fluorogenic substrate Ex360/Em465; active compounds read low | 65,000 tested, 0.18% active; in the data active = z-score below about -3
# Target sequence (P06935 1371-1501 limits assumed): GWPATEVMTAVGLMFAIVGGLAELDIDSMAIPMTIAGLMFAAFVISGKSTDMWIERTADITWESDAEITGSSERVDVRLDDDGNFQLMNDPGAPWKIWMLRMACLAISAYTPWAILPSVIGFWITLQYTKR
# Target sequence (P06935 1502-1679 limits assumed): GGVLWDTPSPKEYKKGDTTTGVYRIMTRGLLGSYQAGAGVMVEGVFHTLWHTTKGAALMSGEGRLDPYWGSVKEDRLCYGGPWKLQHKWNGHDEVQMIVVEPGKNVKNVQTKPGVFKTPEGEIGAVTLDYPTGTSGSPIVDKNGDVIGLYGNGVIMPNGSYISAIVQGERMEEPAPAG
# CD11b adhes enh = increases human CD11b/CD18 adhesion to fibrinogen; P05107+P11215; K562 CD11b/CD18 adhesion to fibrinogen, ATPlite luminescence; activation, % at 10 µM; 93,000 tested, 0.07% active; AID 1499;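 active = 10 µM primary screen giving 50% or more activity, confirmed by 40% or more on retest at that dose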
# * hit, by the source's call; / = no result given. Hits are enriched below; roughly 0.6% of the tested compounds scored in any of these assays.
SMILES,Mac1 fbg inh,WNV NS2B-NS3 inh,CD11b adhes enh
CSc1ccc(-c2nc(CSCC(=O)N3CCOCC3)c(C)o2)cc1,19,-0.33,-3
CCn1c(-c2ccc(N)cc2)nc2ccccc21,0,-0.39,7
Cc1ccc2[nH]c3c(N4CCN(Cc5ccc6c(c5)OCO6)CC4)ncnc3c2c1,91*,-0.28,-7
c1csc(CCNc2ncnc3sc4c(c23)CCC4)c1,86*,0.35,-6
CCc1nc(C)cn1S(=O)(=O)c1cc(C)c(OC)cc1C,-2,0.08,-10
CN(C)c1nc2sc3c(c2c(=O)n1C)CC(C)(C)OC3,-2,-0.53,1
COc1ccc(-c2cnnc(N/N=C/C(C)=C/c3ccccc3)n2)cc1,-11,/,51
CC(C)(CSc1nncn1N)NS(=O)(=O)c1ccc(Cl)cc1,-21,-0.05,-3
O=C(COc1ccc(S(=O)(=O)N2CCc3ccccc32)cc1Cl)NCc1ccccn1,9,0.25,-2
Cc1[nH]c2ccccc2c1C(=O)CSc1nc2ccccc2c(=O)n1CCCN1CCOCC1,12,/,14
CCCc1ccc(-c2cc(C(=O)NN3CCOCC3)c3ccccc3n2)cc1,7,/,-1
O=C(O)c1cccc(CSc2nc(-c3ccc(Cl)cc3)cc(C(F)(F)F)n2)c1,75*,/,-3
Cc1nn(Cc2ccc(Cl)cc2Cl)c(C)c1NC(=O)NC12CC3CC(CC(C3)C1)C2,20,/,-4
COC(=O)CSC1=C(C#N)C(c2ccc3c(c2)OCO3)C2=C(CCCC2=O)N1 (configuration not stated),2,/,-3
CCC(=O)Nc1nc(=S)ss1,-22,/,-3
CCCCN(C(=O)CN1CCOCC1)c1c(N)n(CC(C)C)c(=O)[nH]c1=O,-20,/,5
CCCCNc1nc2c(c(=O)n(C)c(=O)n2C)n1CCC,/,0.37,/
O=C(c1ccc2nc(N3CCOCC3)sc2c1)N1CCCC1,4,0.28,-2
Cc1cnc(NC(=O)C(C)N2C(=O)C3CC=CCC3C2=O)s1 (configuration not stated),-12,-3.4*,-2
O=C(CSc1nc2ccccc2s1)Nc1cc(S(=O)(=O)N2CCOCC2)ccc1O,44,/,8
CC(Oc1ccc(Cl)cc1Cl)C(=O)Nc1ccncc1 (configuration not stated),57*,-0.13,-4
CCSc1nnc(NC(=O)C(C)(C(F)(F)F)C(F)(F)F)s1,21,0.46,1
CC(C)(C)C1CCc2c(sc(NC(=O)c3cc(C4CC4)on3)c2C#N)C1 (configuration not stated),54*,-0.83,-5
CCCCC(CC)CNC(=O)c1cccs1 (configuration not stated),10,-1.2,-3
CCOc1ccccc1OCCCCCc1c(C)n[nH]c1C,47,0.71,-9
SMILES,Mac1 fbg inh,WNV NS2B-NS3 inh,CD11b adhes enh
Cc1nc2c(Br)cc(Br)cc2cc1O,90*,/,-6
CCOc1cc(/C=C(/C#N)c2nc3ccccc3[nH]2)ccc1OCc1ccc(C(=O)O)o1,10,/,3
CC1CCN(Cc2nc3c(c(=O)n(C)c(=O)n3C)n2CCN2CCOCC2)CC1,/,-0.73,/
CCC(Sc1nc2sc(C(=O)OC)c(C)c2c(=O)n1N)C(=O)NCC1CCCO1 (configuration not stated),2,0.36,1
CCOc1ccc(C(=O)Nc2ccc(S(=O)(=O)N3CCOCC3)cc2)cc1OCC,8,-0.5,6
COc1ccc(S(=O)(=O)n2nc(OC(=O)c3ccc(C)cc3)cc2N)cc1,-3,-0.72,-4
CCC(Oc1ccccc1)C(=O)Nc1nnc(C(F)(F)F)s1 (configuration not stated),74*,0.33,-6
Cc1ccc(C(=O)c2ccc([N+](=O)[O-])cc2)c(C)c1,-4,/,-1
Cc1cc2cc(CN3C(=O)c4ccccc4C3=O)ccc2n1C,/,-1,/
CC1CCC(C(C)C)C(OC(=O)Cn2c(-c3ccccc3)[n+](C)c3ccccc32)C1 (configuration not stated),99*,/,-7
O=C(CCn1c(=S)[nH]c2ccccc2c1=O)N1CCN(c2ccccn2)CC1,/,-0.9,/
COc1ccc(Cl)cc1C(=O)NNC(=S)NC(=O)c1cc(-c2ccccc2)nc2ccccc12,16,/,62*
CC(C)(C)C(=O)Oc1cc(N)n(S(=O)(=O)c2ccccc2)n1,/,-0.63,/
O=C(NNC(=S)Nc1cccc2ccccc12)c1cccc(Br)c1,89*,/,-6
COc1ccc(OC)c(C(=O)CSc2nnc(-c3ccc(OC)c(OC)c3)o2)c1,3,-1.6,2
c1ccc(CSc2ccc(-c3ccco3)nn2)cc1,11,/,14
O=[N+]([O-])c1ccc(N=Nc2ccc(O)cc2O)cc1,94*,/,-9
Cc1ccccc1N(CC(=O)N/N=C/c1ccc(N(C)C)cc1)C(=O)c1ccccc1,1,/,4
Cc1ccc(-n2c(SCC(=O)Nc3ccc4c(c3)OCCO4)nnc2-c2ccco2)cc1,-8,0.63,4
O=C(Cc1sc(-c2ccccc2Cl)nc1-c1ccccc1)Nc1ccc(F)cc1,8,/,0
CCOC(=O)C(=O)Nc1ccccc1C(=O)Nc1ccc(OC)cc1,6,/,-8
Cc1ccc(-c2nc(N/N=C/c3cccnc3)c3ccccc3n2)cc1,95*,/,-8
O=C(Nc1ccc(Cc2ccncc2)cc1)c1ccc(S(=O)(=O)N2CCOCC2)cc1,93*,-0.13,-10
Cc1ccc(NC(=O)C2C3CC4OC(=O)C2C4C3)cc1Cl (configuration not stated),-12,-6.4*,1
COc1ccccc1OCCCc1c(C)n[nH]c1C,6,-0.62,-6
SMILES,Mac1 fbg inh,WNV NS2B-NS3 inh,CD11b adhes enh
Cc1ccc(C(=O)C[n+]2cc(-c3ccc(C)cc3)n3c2CCCCC3)cc1,54*,/,-6
CC(=O)Nc1cc(OC(C)=O)c2nonc2c1OC(C)=O,59*,-0.31,-5
CNc1nc2sc3c(c2c(=O)n1C)CC(C)(C)SC3,-6,-7*,-2
O=C(Oc1cc2oc(=O)c3c(c2cc1Cl)CCCC3)c1cccs1,53*,/,-1
Cc1ccc(OC(=O)c2cccc(C(=O)Oc3ccc(C)cn3)n2)nc1,21,0.57,-1
COc1ccc(C(=O)CSc2nnc(-c3ccc(C)cc3)o2)cc1,-28,-4.1*,28
O=C(Cn1ncc(Cl)c(Cl)c1=O)N1CCN(S(=O)(=O)c2ccc3ccccc3c2)CC1,-24,/,27
Cn1cccc1/C=N/NC(=O)C12CC3CC(CC(C3)C1)C2,-15,/,6
O=C(O)CCCCCn1c(O)c(C=C2N=c3ccccc3=N2)sc1=S,69*,/,0
c1ccc(CCCNc2ncnc3nc[nH]c23)cc1,8,-0.05,-4
Cc1ccc(Cn2ccc(-c3cnc(-c4ccccc4)s3)n2)cc1,-29,/,0
O=C1c2ccccc2S(=O)(=O)c2cc(C(=O)N(c3ccccn3)c3ccccn3)ccc21,-3,/,3
COc1ccc(C(=O)Nc2ccc(S(=O)(=O)Nc3nccnc3OC)cc2)cc1,-6,/,4
O=c1c2nnn(Cc3ccccc3)c2ncn1-c1ccccc1,-22,-0.89,-2
COc1ccc(C2C(C(C)=O)=C(C)N=c3s/c(=C\c4ccc5c(c4)OCO5)c(=O)n32)c(OC)c1 (configuration not stated),/,-0.21,/
CCN(CC)C(=O)Cn1c(=O)c2ccccc2n2c(=S)sc(-c3cccc(C)c3)c12,-4,/,36
COc1ccc(C(c2c(C)[nH]n(-c3ccccc3)c2=O)c2c(C)[nH]n(-c3ccccc3)c2=O)cc1OC,52*,/,-4
